Compound activity: PubChem BioAssay, National Center for Advancing Translational Sciences (NCATS)
This is a sample that favours compounds with a hit; in the whole collection about 19% have one here.
IL-1B inflam inh: inhibitors of inflammasome signaling (IL-1 beta secretion); THP-1 LPS/ATP IL-1B secretion, AlphaLISA, 16 h; stronger effect = lower value; activity change, % at 57.5 µM; 360,000 tested, 4.7% active; in the data active = activity change below about -50%; inconclusive = mostly about -30% to -49%
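THP-1 cells pretreated 1 hr with compounds (up to 57.5 uM final), then stimulated with LPS (250 ng/mL final) plus ATP (1.25 mM final); secreted IL-1B measured by AlphaLISA after 16 hr, decreased signal indicating inhibition.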
DT40 TDP1 CPT: growth inhibition of DT40 Tdp1-/-;hTDP1 cells with camptothecin (screen for TDP1 inhibitors); chicken DT40 Tdp1-/-;hTDP1 cells + 20 nM CPT, ATP luminescence, 48 h; Potency, µM (top dose mostly 46.2 µM), most hits filed as inhibitors; 420,000 tested, 12% active; AID 686979; also: nearly all actives have a fitted effect of over 55% in size
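Cell growth measured by CellTiter-Glo luminescence after a minimum 48 h, 37 C compound exposure with 20 nM CPT in Tdp1-knockout DT40 cells stably expressing hTDP1, seeded 400/well; qHTS titration format.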
uPA surface inh: inhibitors of cell surface uPA generation. cell surface uPA generation assay, qHTS. Potency, µM (series often up to 38.3 µM), usual class: inhibitors. 330,000 tested, 0.31% active; active = well fitted inhibition curve with a large enough effect; inconclusive = small, poorly fitted or top-dose-only effect; inactive = no such curve, though single readings can be large or run the other way; tested in mouse RAW 264.7 cells; also: nearly all actives have a fitted effect of over 55% in size
HT1080-NT tox: kills 2HG-producing HT-1080-NT fibrosarcoma cells; HT-1080-NT fibrosarcoma viability, CellTiter-Glo ATP luminescence, 48 h; Potency, µM (doses to about 46.1 µM), hits mostly cytotoxic; 360,000 tested, 1.6% active; AID 686970;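 also: NT is the 2HG producing partner of a matched IDH1 knockdown line; nearly all actives have a fitted effect of over 55% in size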
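750 cells/well, RPMI + 5% FBS; 2 h settle, compound pin-transfer, 48 h at 37 degrees C. CellTiter-Glo 10 min RT, luminescence. Normalized to DMSO and media-only wells.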
TDP1 cell noCPT: qHTS for Inhibitors of human tyrosyl-DNA phosphodiesterase 1 (TDP1): qHTS in cells in absence of CPT. Potency, µM (titrated, usually from 46.2 µM), actives largely listed as inhibitors. DT40 Tdp1-/- hTDP1 cells, no CPT, ATP luminescence, 48 h. 420,000 tested, 15% active; also: nearly all actives have a fitted effect of over 55% in size
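Chicken DT40 Tdp1-/- cells complemented with human TDP1, screened without camptothecin (DMSO vehicle only), 400 cells/well. Compounds pin-transferred, cells incubated at 37 °C for at least 48 hr. Growth read as ATP-dependent luminescence (CellTiter-Glo, 30 min at RT).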
HT1080 IDH1KD tx: kills HT-1080 cells with IDH1 knockdown. HT-1080 IDH1 knockdown viability, ATP luminescence, 48 h. 360,000 tested, 2% active. Potency, µM (top dose mostly 46.1 µM), hits mostly cytotoxic
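Viability of IDH1-knockdown HT-1080 fibrosarcoma cells was assessed by CellTiter-Glo after 48 h at 37 °C with titrated compound; concentration-effect curves were classified by fit quality and response size.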
Hits are given with their value; 0 = inactive; ? = inconclusive; - = no result given; [ ] = dose if it differs, or a comment. Unless noted, calls follow the shape of the dose curve; as a rule, active = well fitted curve in the direction sought with a large enough effect; inconclusive = small, poorly fitted or top-dose-only effect, or another doubt; inactive = no such curve, though single readings can be large; an effect the other way counts as inactive or inconclusive.

SMILES | IL-1B inflam inh | DT40 TDP1 CPT | uPA surface inh | HT1080-NT tox | TDP1 cell noCPT | HT1080 IDH1KD tx
CCC(C(=O)NC(C)(C)C)N(C(=O)Cn1nnc(-c2ccccc2F)n1)c1cccc2c1CCCC2 (configuration not stated) | 0 | ? | - | 0 | 18µM | 0
CN1c2ccccc2Oc2nnc(N3CCN(Cc4ccccc4)CC3)cc21 | -96.1 | ? | 0 | 0 | ? | 0
CCOC(=O)[C@]12CCC=C1N(Cc1ccccc1)C(=O)[C@H](CC(=O)NCCC(C)C)C2 | 0 | 20.6µM | - | 0 | ? | 0
CC(C)(C)NC(=O)C[C@H]1C[C@H](C(=O)N2CCOCC2)[C@@]2(CCC3CCCC3)c3[nH]c4ccc(Cl)cc4c3CCN2C1=O | -60.3 | ? | ? | ? | 16.4µM | ?
CCN1CCN(c2ccc(S(=O)(=O)N3CCCCC3)cc2NC(=O)c2ccc(OC(F)F)cc2)CC1 | -76 | ? | ? | 0 | ? | 0
CCCc1nc2ccc(C(=O)OC)cn2c1Cc1ccccc1C(F)(F)F | 0 | ? | - | ? | 16µM | ?
Clc1cccc(-c2nc(-c3ccc(-c4nn[nH]n4)cc3)no2)c1 | - | - | 0 | - | - | -
COc1cccc(NC(=O)CN2C=NS(=O)(=O)c3ccccc32)c1 | - | 0 | - | - | 0 | -
O=S(=O)(CCN1CCSCC1)c1ccc(Cl)cc1 | -73.1 | 0 | 0 | 0 | 0 | 0
CC(C)NC(=O)C(=O)NNC(=O)CCc1ccccc1 | 0 | 0 | 0 | ? | 0 | 0
COc1ccc(Cl)cc1C(=O)NNC(=O)c1ccc(F)c(S(=O)(=O)N2CCOCC2)c1 | 0 | 0 | 0 | 0 | 0 | 0
COc1ccc(/C=N/NC(=O)c2cccc3ccccc23)c(OC)c1OC | 0 | ? | 0 | ? | ? | 16µM
O=C(N/N=C/c1sc2ccccc2c1O)c1ccccc1 | 0 | 0.92µM | 0 | 8.2µM | 0.65µM | 2.6µM
O=C(C[C@H]1C[C@H](C(=O)N2CCOCC2)[C@@]2(CCC3CCCC3)c3[nH]c4cc(-c5ccco5)ccc4c3CCN2C1=O)NCCCn1ccnc1 | ? | ? | ? | ? | ? | 16.4µM
O=C(NCCc1ccc(Cl)cc1)c1cc(S(=O)(=O)N2CCCCC2)c[nH]1 | 0 | 23.1µM | 0 | 0 | 9.2µM | 0
CN1CCN(c2nc3c(c(=O)[nH]c(=O)n3C)n2Cc2ccccc2)CC1 | 0 | 0 | 0 | 0 | 0 | 0
CC(NS(=O)(=O)c1cc(C(F)(F)F)ccc1Cl)C(=O)N(C)C1CCN(C)CC1 (configuration not stated) | 0 | 0 | 0 | 0 | 0 | 0
FC(F)(F)c1ccc(-c2noc(-c3ccccc3Br)n2)cc1 | - | 16µM | - | - | ? | -
CCOC(=O)[C@]12CCC=C1N(Cc1ccc3c(c1)OCO3)C(=O)[C@H](CC(=O)NCc1cccs1)C2 | 0 | ? | - | 0 | ? | 0
O=C(N/N=C/c1cc([N+](=O)[O-])ccc1Cl)c1cc(-c2ccccc2)nc2ccccc12 | 0 | ? | 0 | 0 | ? | 0
CN(CCN1CCOCC1)C(=O)c1cc(COc2ccc(F)c(F)c2)on1 | 0 | 0 | 0 | 0 | 0 | 0
Clc1ccc(C2=Nc3cc(Cl)ccc3OC2)cc1 | 0 | ? | 0 | 0 | ? | 0
Cc1ccc2nc(CSc3nnc(NC(=O)c4ccc(C(C)(C)C)cc4)s3)cc(=O)n2c1 | - | 0 | - | - | 0 | -
CC(NC(=O)Cn1c(=O)[nH]c2ccsc2c1=O)C12CC3CC(CC(C3)C1)C2 (configuration not stated) | 0 | 0 | 0 | 0 | 0 | 0
COc1cc(/C=C/c2nc3ccccc3nc2/C=C/c2cc(OC)c(OC)c(OC)c2)cc(OC)c1OC | - | 1.3µM | - | - | 4.5µM | -
SMILES | IL-1B inflam inh | DT40 TDP1 CPT | uPA surface inh | HT1080-NT tox | TDP1 cell noCPT | HT1080 IDH1KD tx
O=C(Cc1cc2ccccc2o1)NCc1ccc(F)cc1 | 0 | 21µM | ? | ? | 23µM | 0
Cc1ccc(-c2nc(-c3cc4cccc(OCc5cccc(C)c5)c4oc3=O)no2)cc1 | - | ? | - | - | 9.2µM | -
CCOC(=O)[C@]12CCCC=C1N(Cc1ccco1)C(=O)[C@H](CC(=O)NCCC(C)C)C2 | 0 | ? | - | 0 | 16.4µM | 0
CCOC(=O)C1CCCCN1Cc1nc(N2CCN(C(C)=O)CC2)c2ccccc2n1 (configuration not stated) | - | 0[9.04 µM] | - | - | 0 | -
CC1CN(S(=O)(=O)c2ccc(CN3C(=O)c4cccnc4C3=O)cc2)c2ccccc2O1 (configuration not stated) | 0 | 0 | 0 | ? | 0 | 0
C=CCS(=O)(=O)c1nc2ccccc2s1 | -115 | 16µM | 0 | 0 | 21µM | 0
COc1ccccc1N1CCN(Cc2cc(COC(C)C)c3cccnc3c2O)CC1 | - | 4.6µM | - | - | 4.6µM | -
C=C(CCO)C1=CCN(S(=O)(=O)C(C)(C)C)[C@H]1CCO | 0 | 0 | 0 | 0 | 0 | 0
CCOc1ccc(NC(=O)CSc2nnc(-c3ccccc3Cl)n2Cc2ccco2)cc1 | 0 | 20.6µM | 0 | ? | 18.4µM | ?
COc1ccc(CNC(=O)c2cnc3sc(N4CCCC4)nn3c2=O)cc1OC | - | 9.2µM | - | - | ? | -
CCCCCc1c(-c2ccccc2)ncn1CCc1ccccc1OC | 0 | 23.1µM | - | ? | 14.6µM | ?
CC1CN(CCNC(=O)C2CCCc3c2[nH]c2ccccc32)Cc2ccccc2O1 (configuration not stated) | - | 0[9.04 µM] | - | - | ? | -
CCOC(=O)C1CCN(C(=O)CSc2c3c(nc4ccccc24)CCC3)CC1 | -130.0 | ? | 0 | 0 | ? | 0
CCCCn1c(NCc2cc(C)ccc2O)nc2ccccc21 | 0 | 0 | - | 0 | 0 | ?
COCCCn1nnnc1SCC(=O)Nc1nc2ccccc2s1 | 0 | 0 | 0 | 0 | 0 | 0
CCC1CCCCN1C(=O)CCCc1ccccc1 (configuration not stated) | ? | ? | 0 | 0 | 0 | 0
O=C(NCCc1ccc(Cl)cc1)C1CCN(Cc2cc3ccccc3n2Cc2ccccc2)CC1 | - | 23.1µM | - | - | 18.4µM | -
c1ccc(-n2nnc3ccccc32)cc1 | 0 | 0 | 0 | 0 | 0 | 0
CCN(C(=O)COC(=O)C1CCC(C(C)(C)C)CC1)c1c(N)n(Cc2ccccc2)c(=O)[nH]c1=O (configuration not stated) | 0 | 20.6µM | ? | 0 | 16.4µM | 0
CC(C(=O)Nc1ccc(C(N)=O)cc1)N1C(=O)c2ccccc2S1(=O)=O (configuration not stated) | 0 | 0 | 0 | 0 | 0 | 0
O=C(c1ccccc1NS(=O)(=O)c1ccc(F)cc1F)N1CCCCC1 | 0 | 0 | 0 | 0 | 0 | 0
